LmPK inhibitor: qHTS Assay for Inhibitors of Leishmania Mexicana Pyruvate Kinase (LmPK). Q27686. purified LmPK, Kinase-Glo ATP luminescence, 1 h. Potency, µM (series often up to 57.5 µM), for the others: at the top dose activity change, negative = inhibition, usual class: inhibitors. 290,000 tested, 0.37% active
Target sequence (Q27686 whole entry, looked up): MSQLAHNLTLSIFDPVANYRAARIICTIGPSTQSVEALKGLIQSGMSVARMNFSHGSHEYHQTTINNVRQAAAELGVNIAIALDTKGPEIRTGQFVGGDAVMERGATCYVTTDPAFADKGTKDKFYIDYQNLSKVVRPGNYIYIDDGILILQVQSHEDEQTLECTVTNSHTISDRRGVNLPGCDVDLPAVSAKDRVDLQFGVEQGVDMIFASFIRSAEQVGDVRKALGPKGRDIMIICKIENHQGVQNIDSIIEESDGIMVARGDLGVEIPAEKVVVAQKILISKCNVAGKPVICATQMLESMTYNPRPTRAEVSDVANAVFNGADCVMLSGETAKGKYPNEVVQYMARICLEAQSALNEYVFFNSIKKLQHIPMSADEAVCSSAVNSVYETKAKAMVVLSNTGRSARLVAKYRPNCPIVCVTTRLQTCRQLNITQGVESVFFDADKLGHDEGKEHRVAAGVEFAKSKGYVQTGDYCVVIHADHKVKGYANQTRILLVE
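Purified LmPK (0.1 nM) converted ADP (0.1 mM) to ATP with PEP (0.5 mM) in imidazole buffer pH 7.2 with KCl and MgCl2, 1 h at room temperature. ATP was read by Kinase-Glo luminescence; data normalized to uninhibited and no-enzyme controls.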
Tb PYK inh: qHTS of Trypanosoma Brucei Inhibitors; pyruvate kinase (Trypanosoma brucei), Q57TT1; TbPYK enzyme, Kinase-Glo Plus ATP luminescence, 45 min; Potency, µM (titrated, usually from 76.8 µM), for inactives: at the top dose activity, negative = inhibition, most hits filed as inhibitors; 410,000 tested, 0.12% active; AID 624173, 2012; also: nearly all actives have a fitted effect of over 50% in size
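TbPYK + substrate in 50 mM TEA pH 7.2, 100 mM KCl, 10 mM MgCl2, 0.05% BSA, 0.01% Tween-20; cpd pinned; ADP 130 uM final; 45 min RT; Kinase-Glo Plus 10 min; luminescence endpoint.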
RE007 growth inh: qHTS Assay for Inhibitors of the HIV-1 protein Vpr; S. pombe RE007 Vpr strain, BacTiter-Glo ATP luminescence, 24 h; Potency, µM (series often up to 92.2 µM), for the others: top-dose activity change, negative = less growth, most hits filed as inhibitors; 360,000 tested, 0.21% active; active = well fitted falling curve with a large enough effect; inconclusive = small, poorly fitted or top-dose-only effect; inactive = no such curve, though single readings can be large or run the other way; also: nearly all actives have a fitted effect of over 50% in size
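Fission yeast RE007 carrying one integrated HIV-1 vpr copy, seeded at OD 0.01 in PMG+AL medium with 23 nL pinned compound. Grown 24 h at 30 degrees; viability read by BacTiter-Glo luminescence after 5 min.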
AMA1-RON2 inh: qHTS for Inhibitors of AMA1-RON; Towards Development of Antimalarial Drug Lead: Primary Screen; AlphaScreen AMA1-biotinylated RON2 peptide binding; Potency, µM (titrated, usually from 58.2 µM), without a hit: at the top dose activity change, negative = inhibition, hits mostly inhibitors; 360,000 tested, 0.2% active; AID 720542, 2013;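 also: 0% = vehicle wells and -100% = peptide control; nearly all actives have a fitted effect of over 45% in size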
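AMA1 (3D7) with his tag at 25 nM final met compounds first, then biotinylated RON2 peptide at 25 nM; detection used donor plus acceptor beads, 10 µg/mL apiece, read by AlphaScreen after 30 min at room temperature.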
Sm TGR inh: qHTS Assay for the Inhibitors of Schistosoma Mansoni Peroxiredoxins; Schistosoma mansoni thioredoxin glutathione reductase (TGR), Q962Y6; purified TGR, DTNB reduction, TNB absorbance 405 nm; Potency, µM (top dose mostly 114 µM), inactives show at the highest dose activity change, negative = inhibition, usual class: inhibitors; 360,000 tested, 3% active; AID 485364, 2010; also: nearly all actives have a fitted effect of over 60% in size
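TGR 20 nM + NADPH 100 uM (dispensed conc.), cpd preinc 15 min RT; start with NADPH (500 uM addition) then DTNB (15 mM addition). Kinetic TNB absorbance, 405 nm filter. Four-parameter Hill fit across titration.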
An asterisk follows results filed as active. The list is not random: actives were taken first. Their share in the collection is about 3.2%. Unless noted, calls follow the shape of the dose curve; as a rule, active = well fitted curve in the direction sought with a large enough effect; inconclusive = small, poorly fitted or top-dose-only effect, or another doubt; inactive = no such curve, though single readings can be large; an effect the other way counts as inactive or inconclusive. Unless noted, % is scaled to controls: 0 for no effect and ±100 for the full control effect; potency is read from the fitted curve at half-maximal effect.

`O=C(c1nn2c(C(F)(F)F)cc(-c3ccco3)nc2c1Br)N1CCCc2ccccc21` gave LmPK inhibitor -2%, Tb PYK inh 6%, RE007 growth inh 11%, AMA1-RON2 inh -6% and Sm TGR inh 35µM*.
Screening CCN1/C(=N\N)c2cccc3cccc1c23 returned LmPK inhibitor -12%, Tb PYK inh -24%, RE007 growth inh -22%, AMA1-RON2 inh inconclusive and Sm TGR inh 22µM*.
CN(C(=O)CCl)C1CCCc2ccccc21 (centres undefined) was read as LmPK inhibitor 1%, Tb PYK inh -5%, RE007 growth inh 29%, AMA1-RON2 inh 0% and Sm TGR inh 11µM*.
For CC1CCC(C(=O)NC(C(=O)OCC(=O)c2ccccc2)C(C)C)CC1 (centres undefined) the results were Tb PYK inh 6% and Sm TGR inh 1%.
Cc1ccc(Sc2c([N+](=O)[O-])c(=O)n(C)c3ccccc23)cc1 was read as LmPK inhibitor 0%, Tb PYK inh -3%, RE007 growth inh 7%, AMA1-RON2 inh -5% and Sm TGR inh 2µM*.
For Cc1ccc(-c2noc(-c3cccnc3N(C)Cc3ccc(Cl)cc3)n2)cc1 the results were Tb PYK inh -4% and Sm TGR inh -1%.
For Cc1ccc(NC(=O)CN(C)Cc2cccs2)cc1Cl the results were LmPK inhibitor 1%, Tb PYK inh -2%, RE007 growth inh -17%, AMA1-RON2 inh -15% and Sm TGR inh -5%.
Screening CC1(C)CC(=O)C(Sc2ccccc2C(=O)O)=C(O)C1 returned LmPK inhibitor 5%, Tb PYK inh -1%, RE007 growth inh 1%, AMA1-RON2 inh -2% and Sm TGR inh -15%.
`CC1(c2nnc(-c3ccccc3)o2)CC(c2cccc(Cl)c2)=NO1` (centres undefined) gave LmPK inhibitor 4%, Tb PYK inh -4%, RE007 growth inh 5%, AMA1-RON2 inh 0% and Sm TGR inh 1%.
`O=C(CCN1CCc2ccccc2CC1)c1ccc2c(c1)OCCO2` gave LmPK inhibitor -6%, Tb PYK inh inconclusive, RE007 growth inh 7.1µM*, AMA1-RON2 inh -13% and Sm TGR inh 0.35µM*.
For Cc1sc(NC(=O)c2ccco2)c(C(c2cccnc2)N2CCC(C)CC2)c1C (centres undefined) the results were LmPK inhibitor 0%, Tb PYK inh -3%, RE007 growth inh -19%, AMA1-RON2 inh 8% and Sm TGR inh 18µM*.
For Cn1c(C(O)C(O)c2ccccc2)nc2ccccc21 (centres undefined) the results were LmPK inhibitor -1%, Tb PYK inh 3%, RE007 growth inh -16%, AMA1-RON2 inh -4% and Sm TGR inh -3%.
Screening COc1ccc(/C(C#N)=C/c2ccccn2)cc1 returned LmPK inhibitor 8.9µM*, Tb PYK inh -4%, AMA1-RON2 inh 10% and Sm TGR inh -1%.
For Cc1ccc(CNC(=O)C(C)n2nc(C)c3sc4ccccc4c3c2=O)cc1 (centres undefined) the results were Tb PYK inh 3% and Sm TGR inh 4%.
For Cc1ccc(/C=C2\C(=O)NC(=S)N(c3ccc(F)cc3)C2=O)o1 the results were LmPK inhibitor 20%, Tb PYK inh inconclusive, RE007 growth inh -10%, AMA1-RON2 inh 37% and Sm TGR inh 1.6µM*.
Screening Cc1oc(=O)c(NC(=O)c2ccc(Cl)cc2)cc1C(=O)c1ccccc1 returned LmPK inhibitor -1%, Tb PYK inh inconclusive, RE007 growth inh 28µM*, AMA1-RON2 inh -1% and Sm TGR inh 4µM*.
`CSc1nc(=S)n(-c2ccccc2)c(C)c1C(C)=O` gave LmPK inhibitor 0%, Tb PYK inh 3%, RE007 growth inh -8%, AMA1-RON2 inh 3% and Sm TGR inh 40µM*.
Screening CCCn1c(=O)c2sccc2n2c(CCCC(=O)Nc3cccc(CC)c3)nnc12 returned Tb PYK inh 0% and Sm TGR inh -1%.
Screening O=C(NCc1ccco1)c1sc2cc(Cl)ccc2c1Cl returned LmPK inhibitor 5%, Tb PYK inh 7%, RE007 growth inh inconclusive, AMA1-RON2 inh 4% and Sm TGR inh 40µM*.
Cc1ccc(/C=C/C(=O)c2ccccc(=O)c2O)cc1C was read as LmPK inhibitor -2%, Tb PYK inh -10%, RE007 growth inh inconclusive, AMA1-RON2 inh 62% and Sm TGR inh 32µM*.
For NNc1nc(C(F)(F)F)nc2ccccc12 the results were LmPK inhibitor 0%, Tb PYK inh 2%, RE007 growth inh -2%, AMA1-RON2 inh 52% and Sm TGR inh 6%.
CSc1ncc(C(=O)Nc2ccccc2C)c(C)n1 was read as LmPK inhibitor 1%, Tb PYK inh 2%, RE007 growth inh 14%, AMA1-RON2 inh 2% and Sm TGR inh -15%.
For CCc1cc(C(c2ccc(OC)c(OC)c2)N2CCOCC2)c(NC(=O)c2ccccc2)s1 (centres undefined) the results were LmPK inhibitor 10%, Tb PYK inh -3%, RE007 growth inh -1%, AMA1-RON2 inh inconclusive and Sm TGR inh 2.5µM*.
For O=C(CCCCCn1c(=O)c2sccc2n(Cc2ccc(Cl)cc2)c1=O)NCc1ccc2c(c1)OCO2 the results were Tb PYK inh -3% and Sm TGR inh -2%.
`CCS(=O)(=O)c1ncc(Cl)c(C(=O)N2CCN(c3ccc(OC)cc3)CC2)n1` gave Tb PYK inh 1% and Sm TGR inh 35µM*.
`COCC(=O)N1CCC(Oc2ccc(C(=O)N3C[C@@H](C)O[C@@H](C)C3)cc2)CC1` gave LmPK inhibitor -7%, Tb PYK inh 5%, RE007 growth inh 10%, AMA1-RON2 inh 7% and Sm TGR inh 40µM*.
For COc1ccc(-c2cc(C(F)(F)F)nc(SCC(=O)N3CCCCC3)n2)cc1 the results were Tb PYK inh -5% and Sm TGR inh 1%.
For C/C(=C\C(=O)c1ccc(C)o1)Nc1ccc2c(c1)OCO2 the results were LmPK inhibitor -2%, Tb PYK inh -3%, RE007 growth inh -23%, AMA1-RON2 inh -3% and Sm TGR inh 1%.
COc1ccc(C(=O)CCN2CCN(c3ccccc3OC)CC2)cc1 was read as LmPK inhibitor -5%, Tb PYK inh -2%, RE007 growth inh inconclusive, AMA1-RON2 inh -13% and Sm TGR inh 0.56µM*.
